From publication PMC4336329 (PLoS ONE, 2015)
Among all 310,000 compounds or so, about 14,000 (4.5%) showed an effect of 50% or more. Effects have a minus sign here. Shown is part of a subset that was picked to be rich in strong results.

Each compound was assayed against human ether-à-go-go-related gene (hERG) potassium channel (human, UniProt Q12809) (assay: primary screen, population patch clamp on CHO cells stably expressing hERG; higher = less effect of the substance).
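Note: peak tail current of the secondary pulse compared with the same well before compound.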

Chain of human ether-à-go-go-related gene (hERG) potassium channel (Q12809 whole entry, looked up): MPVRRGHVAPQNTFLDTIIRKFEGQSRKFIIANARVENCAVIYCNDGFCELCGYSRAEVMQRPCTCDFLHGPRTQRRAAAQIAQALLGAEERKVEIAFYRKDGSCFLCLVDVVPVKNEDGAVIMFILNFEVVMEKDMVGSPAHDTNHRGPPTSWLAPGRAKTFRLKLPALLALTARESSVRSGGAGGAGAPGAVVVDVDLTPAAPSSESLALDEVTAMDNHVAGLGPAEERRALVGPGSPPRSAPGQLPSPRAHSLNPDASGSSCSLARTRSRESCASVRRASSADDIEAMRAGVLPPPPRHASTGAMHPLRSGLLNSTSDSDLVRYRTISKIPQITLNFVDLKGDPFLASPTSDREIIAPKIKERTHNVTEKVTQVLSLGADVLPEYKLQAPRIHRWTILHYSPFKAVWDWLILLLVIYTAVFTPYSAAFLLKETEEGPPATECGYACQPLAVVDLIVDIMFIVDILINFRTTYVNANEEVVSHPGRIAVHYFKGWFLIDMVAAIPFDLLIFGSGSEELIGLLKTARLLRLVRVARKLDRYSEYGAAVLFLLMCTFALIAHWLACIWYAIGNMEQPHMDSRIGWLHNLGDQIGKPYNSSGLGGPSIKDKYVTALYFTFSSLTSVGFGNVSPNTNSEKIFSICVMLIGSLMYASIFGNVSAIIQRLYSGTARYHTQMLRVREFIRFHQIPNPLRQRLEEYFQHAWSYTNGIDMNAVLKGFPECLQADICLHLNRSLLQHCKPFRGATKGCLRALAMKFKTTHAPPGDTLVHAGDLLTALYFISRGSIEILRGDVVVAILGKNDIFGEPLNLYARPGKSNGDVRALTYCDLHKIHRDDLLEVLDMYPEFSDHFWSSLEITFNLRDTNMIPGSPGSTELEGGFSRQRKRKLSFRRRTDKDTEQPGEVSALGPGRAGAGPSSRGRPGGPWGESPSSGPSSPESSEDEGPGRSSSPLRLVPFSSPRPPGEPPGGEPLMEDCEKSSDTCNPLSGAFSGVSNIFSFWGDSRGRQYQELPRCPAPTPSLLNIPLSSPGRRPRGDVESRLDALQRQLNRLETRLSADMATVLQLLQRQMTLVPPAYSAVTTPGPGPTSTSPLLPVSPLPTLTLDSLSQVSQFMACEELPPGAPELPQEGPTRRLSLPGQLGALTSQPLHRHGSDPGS

Row | SMILES | hERG current change (%, negative = inhibition) at 10uM
1 | C=CCNC(=O)CN1CCC(O)(c2ccc(F)cc2)CC1 | -5.8%
2 | COc1ccc(-n2nc(C(=O)NCC(=O)N3CCN(c4ccccn4)CC3)c3ccccc3c2=O)cc1 | -34.3%
3 | CCCCOc1[nH]c2nc(-c3ccco3)n(Cc3ccco3)c(=N)c2c1C#N | -69.1%
4 | Cc1cccc(C(=O)NC2CCN(CC(=O)Nc3ccc4c(c3)OCO4)CC2)c1 | -57.7%
5 | O=C(Nc1cccc([N+](=O)[O-])c1)C12CC3CC(C1)CC(n1cnc([N+](=O)[O-])n1)(C3)C2 | -67.8%
6 | COC(=O)C1=C(c2c(C)noc2C)C[C@@H]2CC[C@H]1N2C(=O)NCc1ccco1 | 19%
7 | CC(C)CCNC(=O)C12CN(Cc3ccccc3)CC1C(c1cccc([N+](=O)[O-])c1)=NO2 (stereo not shown) | -32.9%
8 | CCOC(=O)N1CCN(CCC(=O)Nc2cccc(C)c2)CC1.Cl | 1.45%
9 | COc1cnn(-c2cc(Oc3ccc(C)cc3)ncn2)c(=O)c1Cl | 2.74%
10 | CCOc1ccc(NS(=O)(=O)c2ccc(C(=O)NCC3(N4CCCCC4)CCCCC3)cc2)cc1 | -11%
11 | CCS(=O)(=O)N1CCC(N2CCN(c3ccccc3)CC2)CC1 | -10.9%
12 | O=C(CCN1C(=O)C2C3C=CC(C3)C2C1=O)Nc1ccccc1 (stereo not shown) | 21.1%
13 | CC(C)C[C@@]12C(=O)N(c3cccc(Cl)c3)C(=O)N1[C@H](c1ccc(Cl)cc1)[C@@H]1C(=O)N(C3CCCCC3)C(=O)[C@@H]12 | 11.2%
14 | CN(C)CCCNc1ccc(-c2nn(C)c(=O)c3ccccc23)cc1[N+](=O)[O-] | -16%
15 | Cc1c(NC(=S)Nc2ccccc2C(F)(F)F)cccc1[N+](=O)[O-] | 8.27%
16 | Cc1c(C)n2c(SCC(=O)NC3CCCCC3)nnc2[nH]c1=O | -8.13%
17 | COc1cc(OC)c(OC)cc1CN1CCN(c2ccc(F)cc2)CC1 | -68.5%
18 | COc1ccc(CNC(=O)CN(Cc2ccco2)C(=O)CNS(=O)(=O)c2ccccc2)cc1 | -38.7%
19 | Cc1occc1-c1nnc(SCC(=O)Nc2ccccc2)n1Cc1ccccc1 | -76.3%
20 | CC(C)c1cc(C(=O)N2CCCC(C(=O)c3ccc4ccccc4c3)C2)on1 (stereo not shown) | -21.8%

Row | SMILES | hERG current change (%, negative = inhibition) at 10uM
21 | O=C(c1ccco1)N1CCN(C(=O)c2cc3ccccc3oc2=O)CC1 | -13.2%
22 | C=CCn1c(SCC(=O)Nc2cc(C)nn2-c2ccccc2)nnc1C1CCCCC1 | -14.1%
23 | O=C(N/C(=C\c1cccc([N+](=O)[O-])c1)C(=O)N1CCOCC1)c1ccc([N+](=O)[O-])cc1 | 12.5%
24 | COc1cc2nc(-c3cccs3)oc(=O)c2cc1OC | 4.77%
25 | Cc1cccc2cc(CN(Cc3cccnc3)C(=O)c3cccs3)c3nnnn3c12 | 26.1%
26 | Cc1cc(C)n(C(=O)c2cc(F)c(F)cc2C)n1 | 4.1%
27 | CC(C)c1ccc(N(C(=O)c2csnn2)C(C(=O)NC(C)(C)C)c2ccncc2)cc1 (stereo not shown) | -42.8%
28 | CCOC(=O)c1cc(-c2ccc(OC)cc2)n(CCC(=O)NCCN2CCC(C)CC2)c1C | -52.4%
29 | CCC1(CC)NC(=O)N(CC(=O)OC(C)C(=O)Nc2ccc(NC(C)=O)cc2)C1=O (stereo not shown) | 3.1%
30 | COc1ccc(-c2cc(C(=O)NCCCN3CCCC3=O)c3ccccc3n2)cc1OC | -64.7%
31 | Cl.OC(COc1ccc2c(c1)OCO2)CN1CCN(c2ccc(F)cc2)CC1 (stereo not shown) | -66.1%
32 | Cc1ccc2c(CN3CCOCC3)cc(=O)oc2c1C | 0.23%
33 | CCn1c(Cc2ccccc2)nnc1SCC(=O)c1cccc([N+](=O)[O-])c1 | -24%
34 | Cc1ccc(S(=O)(=O)N(CC(=O)N2CCC(C)CC2)c2ccccc2)cc1 | -26.4%
35 | O=C(Nc1ccc(S(=O)(=O)N2CCCC2)cc1)c1cccc(OC(F)F)c1 | -54.3%
36 | CN1[C@@H]2CC[C@H]1CC(OC1c3ccccc3CCc3ccccc31)C2.O=C(O)CC(O)(CC(=O)O)C(=O)O (stereo partly shown) | -42.6%
37 | O=C(NCC1CCCO1)c1ccc2c(=O)n(CC3CCCO3)c(SCC(=O)N3CCCC3)nc2c1 (stereo not shown) | 3.95%
38 | Cl.OCCNc1nc(Nc2ccc(O)cc2)nc2ccccc12 | -28.6%
39 | COc1ccc(C2c3[nH]c4ccccc4c3CCN2CCCn2cccn2)cc1C (stereo not shown) | -38.9%
40 | CC(C)CCC(O)(CCC(C)C)C(=O)NNc1ccccc1 | -0.649%
